PubChem BioAssay AID1159580 (chemical genetic matrix, 2015)
Several values for one entry are separate records, joined by “and”; a condition that tells them apart may be missing. Identical values can stand only once. Hit rate of the full screen: of about 5,500 compounds, about 2,000 (36%) were called active. Not shown: some 18% with an inconclusive outcome. No stated cut-off is given here; in the data, active means normalized growth mostly below about 0.91 (no sharp cut-off); inconclusive means no clear call, values can overlap the other calls; inactive means mostly above about 0.92. The list shows a part of the results.

Test: chemical genetic growth profiling, strain panel (AID 1159580);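 further: tested at 20 µM; growth read once vehicle control cultures reached saturation at 30 °C; 1 = growth at the plate median or of vehicle wells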
Conditions: growth OD

Measured: normalized growth

O=C(O)c1cc(=O)c2ccccc2[nH]1
inactive: S. cerevisiae deletion strains, locus YJR075W, strain HOC1, stronger effect = lower value 0.999 | S. cerevisiae deletion strains, locus YKL009W, strain mrt4, stronger effect = lower value 1.01 | S. cerevisiae deletion strains, locus YKL068W, stronger effect = lower value 0.991 | S. cerevisiae deletion strains, locus YKL085W, strain MDH1 (second series), stronger effect = lower value 0.998 | S. cerevisiae deletion strains, locus YKL085W, strain MDH1, stronger effect = lower value 0.998 | S. cerevisiae deletion strains, locus YKL160W, strain elf1, stronger effect = lower value 0.993 | S. cerevisiae deletion strains, locus YKL190W, strain CNB1, stronger effect = lower value 1 | S. cerevisiae deletion strains, locus YKR001C, strain vps1, stronger effect = lower value 1.01 | S. cerevisiae deletion strains, locus YKR026C, strain gcn3, stronger effect = lower value 0.98 | S. cerevisiae deletion strains, locus YKR091W, strain srl3, stronger effect = lower value 0.993 | S. cerevisiae deletion strains, locus YLL001W, strain dnm1, stronger effect = lower value 0.991 | S. cerevisiae deletion strains, locus YLL026W, stronger effect = lower value 0.994 | S. cerevisiae deletion strains, locus YLL041C, strain sdh2, stronger effect = lower value 0.98 | S. cerevisiae deletion strains, locus YLR027C, strain aat2, stronger effect = lower value 0.989 | S. cerevisiae deletion strains, locus YLR039C, strain RIC1, stronger effect = lower value 1.01 | S. cerevisiae deletion strains, locus YLR058C, strain SHM2, stronger effect = lower value 0.972 | S. cerevisiae deletion strains, locus YLR102C, strain apc9, stronger effect = lower value 1 | S. cerevisiae deletion strains, locus YLR113W, strain HOG1, stronger effect = lower value 1.01 | S. cerevisiae deletion strains, locus YLR221C, strain rsa3, stronger effect = lower value 0.973 | S. cerevisiae deletion strains, locus YLR258W, strain gsy2, stronger effect = lower value 0.98 | S. cerevisiae deletion strains, locus YLR262C, strain YPT6 (second series), stronger effect = lower value 1.04 | S. cerevisiae deletion strains, locus YLR262C, strain YPT6, stronger effect = lower value 1 | S. cerevisiae deletion strains, locus YLR268W, strain sec22, stronger effect = lower value 1.01 | S. cerevisiae deletion strains, locus YLR320W, strain mms22, stronger effect = lower value 0.977 | S. cerevisiae deletion strains, locus YLR330W, strain CHS5, stronger effect = lower value 0.989 | S. cerevisiae deletion strains, locus YLR342W, strain FKS1 (second series), stronger effect = lower value 1.01 | S. cerevisiae deletion strains, locus YLR342W, strain FKS1, stronger effect = lower value 0.986 | S. cerevisiae deletion strains, locus YLR357W, strain rsc2, stronger effect = lower value 0.936 | S. cerevisiae deletion strains, locus YLR370C, strain arc18, stronger effect = lower value 0.987 | S. cerevisiae deletion strains, locus YLR371W, strain rom2, stronger effect = lower value 0.986 | S. cerevisiae deletion strains, locus YLR384C, strain iki3, stronger effect = lower value 0.942 | S. cerevisiae deletion strains, locus YLR418C, strain cdc73, stronger effect = lower value 1.05 | S. cerevisiae deletion strains, locus YML016C, strain PPZ1, stronger effect = lower value 0.984 | S. cerevisiae deletion strains, locus YML032C, strain rad52, stronger effect = lower value 0.976 | S. cerevisiae deletion strains, locus YML120C, strain ndi1, stronger effect = lower value 0.99 | S. cerevisiae deletion strains, locus YML124C, strain tub3, stronger effect = lower value 0.992 | S. cerevisiae deletion strains, locus YMR058W, strain fet3, stronger effect = lower value 0.99 | S. cerevisiae deletion strains, locus YMR078C, strain ctf18, stronger effect = lower value 0.984 | S. cerevisiae deletion strains, locus YMR125W, strain sto1, stronger effect = lower value 0.972 | S. cerevisiae deletion strains, locus YMR129W, stronger effect = lower value 1 | S. cerevisiae deletion strains, locus YMR205C, strain PFK2, stronger effect = lower value 0.986 | S. cerevisiae deletion strains, locus YMR223W, strain ubp8, stronger effect = lower value 0.985 | S. cerevisiae deletion strains, locus YMR231W, strain pep5, stronger effect = lower value 0.973 | S. cerevisiae deletion strains, locus YMR263W, strain SAP30, stronger effect = lower value 0.988 and 0.996 | S. cerevisiae deletion strains, locus YMR307W, strain GAS1, stronger effect = lower value 1.09 | S. cerevisiae deletion strains, locus YNL067W, strain RPL9B, stronger effect = lower value 0.998 | S. cerevisiae deletion strains, locus YNL071W, strain lat1, stronger effect = lower value 1.01 | S. cerevisiae deletion strains, locus YNL128W, strain TEP1, stronger effect = lower value 0.963 | S. cerevisiae deletion strains, locus YNL153C, strain GIM3, stronger effect = lower value 1 and 1.01 | S. cerevisiae deletion strains, locus YNL175C, strain NOP13, stronger effect = lower value 0.978 | S. cerevisiae deletion strains, locus YNL183C, strain NPR1, stronger effect = lower value 0.893 | S. cerevisiae deletion strains, locus YNL197C, strain WHI3, stronger effect = lower value 0.981 | S. cerevisiae deletion strains, locus YNL209W, strain ssb2, stronger effect = lower value 0.989 | S. cerevisiae deletion strains, locus YNL224C, strain SQS1, stronger effect = lower value 0.989 | S. cerevisiae deletion strains, locus YNL233W, strain BNI4, stronger effect = lower value 0.993 | S. cerevisiae deletion strains, locus YNL248C, strain rpa49, stronger effect = lower value 0.987 | S. cerevisiae deletion strains, locus YNL250W, strain rad50, stronger effect = lower value 0.976 | S. cerevisiae deletion strains, locus YNL271C, strain bni1, stronger effect = lower value 0.997 | S. cerevisiae deletion strains, locus YNL298W, strain CLA4, stronger effect = lower value 1 | S. cerevisiae deletion strains, locus YNL307C, strain MCK1, stronger effect = lower value 0.998 | S. cerevisiae deletion strains, locus YNL322C, strain KRE1 (second series), stronger effect = lower value 0.975 | S. cerevisiae deletion strains, locus YNL322C, strain KRE1, stronger effect = lower value 0.991 and 1 | S. cerevisiae deletion strains, locus YNR049C, strain mso1, stronger effect = lower value 0.983 | S. cerevisiae deletion strains, locus YNR052C, strain pop2, stronger effect = lower value 1 | S. cerevisiae deletion strains, locus YOL006C, strain TOP1, stronger effect = lower value 1 | S. cerevisiae deletion strains, locus YOL012C, strain htz1 1.51 | S. cerevisiae deletion strains, locus YOL147C, strain pex11, stronger effect = lower value 0.999 | S. cerevisiae deletion strains, locus YOR001W, strain rrp6, stronger effect = lower value 0.954 | S. cerevisiae deletion strains, locus YOR061W, strain CKA2, stronger effect = lower value 0.969 | S. cerevisiae deletion strains, locus YOR069W, strain VPS5, stronger effect = lower value 0.995 | S. cerevisiae deletion strains, locus YOR070C, strain gyp1, stronger effect = lower value 0.995 | S. cerevisiae deletion strains, locus YOR080W, strain dia2, stronger effect = lower value 0.974 | S. cerevisiae deletion strains, locus YOR083W, strain WHI5 (second series), stronger effect = lower value 1.02 | S. cerevisiae deletion strains, locus YOR083W, strain WHI5, stronger effect = lower value 0.999 | S. cerevisiae deletion strains, locus YOR106W, strain vam3, stronger effect = lower value 1.01 | S. cerevisiae deletion strains, locus YOR136W, strain idh2, stronger effect = lower value 0.99 | S. cerevisiae deletion strains, locus YOR144C, strain elg1, stronger effect = lower value 0.994 | S. cerevisiae deletion strains, locus YOR184W, strain ser1, stronger effect = lower value 0.994 | S. cerevisiae deletion strains, locus YOR231W, strain MKK1, stronger effect = lower value 0.988 | S. cerevisiae deletion strains, locus YOR265W, strain rbl2, stronger effect = lower value 1 | S. cerevisiae deletion strains, locus YOR270C, strain vph1, stronger effect = lower value 1 | S. cerevisiae deletion strains, locus YOR290C, strain snf2, stronger effect = lower value 0.986 | S. cerevisiae deletion strains, locus YOR316C, strain cot1, stronger effect = lower value 0.983 | S. cerevisiae deletion strains, locus YPL051W, strain arl3, stronger effect = lower value 0.997 | S. cerevisiae deletion strains, locus YPL055C, strain LGE1, stronger effect = lower value 0.976 and 1.01 | S. cerevisiae deletion strains, locus YPL078C, strain atp4, stronger effect = lower value 0.987 | S. cerevisiae deletion strains, locus YPL106C, strain sse1, stronger effect = lower value 0.972 | S. cerevisiae deletion strains, locus YPL240C, strain hsp82, stronger effect = lower value 0.982 | S. cerevisiae deletion strains, locus YPL241C, strain CIN2, stronger effect = lower value 0.996 | S. cerevisiae deletion strains, locus YPL256C, strain CLN2, stronger effect = lower value 0.954 | S. cerevisiae deletion strains, locus YPR119W, strain clb2, stronger effect = lower value 0.99 | S. cerevisiae deletion strains, locus YPR141C, strain kar3, stronger effect = lower value 0.977 | S. cerevisiae deletion strains, locus YPR163C, strain tif3, stronger effect = lower value 0.997 | S. cerevisiae deletion strains, locus YPR167C, strain met16, stronger effect = lower value 0.997 | S. cerevisiae deletion strains, strain wtn01, stronger effect = lower value 0.992 | S. cerevisiae strains, strain wild type, stronger effect = lower value 0.992
